BAZ2B block: BAZ2B (human) inhibition; AlphaScreen BAZ2B-H3K14Ac peptide displacement; Potency, µM (highest dose often 114 µM), inactives show top-dose activity change, negative = inhibition, usual class: inhibitors; actives 4.4% (n = 360,000); AID 504333; also: % is scaled to controls: 0 for no effect and ±100 for the full control effect; nearly all actives have a fitted effect of over 60% in size
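BAZ2B (50 nM) with biotin-H3(5-23)K14Ac peptide (50 nM) in PBS pH 7.4, 0.01% Tween-20, preformed 30 min, then compound 30 min at room temperature; top concentration 110uM. AlphaScreen streptavidin donor/nickel chelate acceptor beads (10 ug/mL final), 20 min dark, signal read.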
G9a inh: blocks human histone lysine methyltransferase G9a | AID 504332 | Q96KQ7 | G9a H3K9 monomethylation, AlphaScreen, 2 h | actives 8.8% (n = 350,000) | Potency, µM (titrated, usually from 102 µM), for inactives: at the highest dose activity, negative = inhibition, most hits filed as inhibitors; also: % is scaled to controls: 0 for no effect and ±100 for the full control effect; nearly all actives have a fitted effect of over 75% in size
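Enzyme 20 nM + cpd, 15 min RT; add b-H3K9 pep 500 nM / SAM 20 uM; 2 h RT; anti-H3K9me1 Ab 0.5 ug/mL + SA donor / anti-rabbit acceptor beads 20 ug/mL each, 10 min; AlphaScreen read.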
12-LOX inh: ALOX12 (human) lipoxygenase inhibition; P18054; purified 12hLO, xylenol orange hydroperoxide absorbance; Potency, µM (highest dose often 108 µM), for inactives: at the top dose activity change, negative = inhibition, most hits filed as inhibitors; actives 1.1% (n = 580,000); also: % is scaled to controls: 0 for no effect and ±100 for the full control effect
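Purified human 12hLO at 150 nM in 25 mM Hepes, 0.01% Triton X-100, pH 7.0, preincubated 15 min at room temperature with compound. Reaction started with 40 uM arachidonic acid, 30 min at room temperature. Hydroperoxide measured by Fe-xylenol orange, 573/405 nm absorbance ratio.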
JMJD2A Tudor inh: blocks the human JMJD2A Tudor domain; AID 504339; actives 4.4% (n = 390,000); Potency, µM (highest dose often 114 µM), inactives show top-dose activity change, negative = inhibition, usual class: inhibitors; AlphaScreen JMJD2A-Tudor / H3K4me3 peptide binding; O75164; also: % is scaled to controls: 0 for no effect and ±100 for the full control effect; nearly all actives have a fitted effect of over 50% in size
Target sequence (O75164 whole entry, looked up, the tested form may be a part): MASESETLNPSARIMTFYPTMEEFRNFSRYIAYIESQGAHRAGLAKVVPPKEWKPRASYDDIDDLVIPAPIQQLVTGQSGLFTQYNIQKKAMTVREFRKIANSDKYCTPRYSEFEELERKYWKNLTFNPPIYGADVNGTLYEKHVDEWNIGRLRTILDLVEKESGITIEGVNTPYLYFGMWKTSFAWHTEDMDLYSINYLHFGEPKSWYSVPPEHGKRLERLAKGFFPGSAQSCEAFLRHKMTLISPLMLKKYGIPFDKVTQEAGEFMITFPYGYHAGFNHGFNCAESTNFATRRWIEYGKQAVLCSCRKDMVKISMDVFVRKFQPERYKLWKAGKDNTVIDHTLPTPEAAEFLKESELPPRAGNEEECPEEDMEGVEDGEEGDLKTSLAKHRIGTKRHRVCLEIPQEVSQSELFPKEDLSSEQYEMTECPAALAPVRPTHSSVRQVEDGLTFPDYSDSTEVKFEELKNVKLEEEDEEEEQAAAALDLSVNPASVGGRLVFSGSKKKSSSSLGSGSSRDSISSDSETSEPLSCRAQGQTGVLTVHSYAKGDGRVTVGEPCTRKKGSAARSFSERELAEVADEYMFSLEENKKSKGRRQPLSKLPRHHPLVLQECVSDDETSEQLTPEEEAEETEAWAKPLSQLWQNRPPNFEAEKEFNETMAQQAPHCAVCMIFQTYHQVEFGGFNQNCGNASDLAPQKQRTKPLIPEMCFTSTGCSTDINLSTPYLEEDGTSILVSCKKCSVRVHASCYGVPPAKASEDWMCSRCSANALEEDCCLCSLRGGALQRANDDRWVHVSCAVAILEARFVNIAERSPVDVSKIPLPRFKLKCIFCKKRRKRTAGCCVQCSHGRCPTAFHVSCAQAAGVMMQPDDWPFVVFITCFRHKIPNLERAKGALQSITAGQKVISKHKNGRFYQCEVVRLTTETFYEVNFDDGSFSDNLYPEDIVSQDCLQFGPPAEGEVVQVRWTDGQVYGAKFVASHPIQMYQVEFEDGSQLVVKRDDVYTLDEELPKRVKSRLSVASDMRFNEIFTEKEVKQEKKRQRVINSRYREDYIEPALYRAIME
PLK1 PBD inh: inhibitors of human PLK1 polo-box domain binding; Plk1 PBD binding of FITC phosphopeptide, fluorescence polarization; actives 2.8% (n = 360,000); Potency, µM, for the others: max response, negative = inhibition, actives largely listed as inhibitors; P53350; also: series mostly up to about 57 µM; % is scaled to controls: 0 for no effect and ±100 for the full control effect; nearly all actives have a fitted effect of over 65% in size
HP1b binding inh: inhibitors of HP1-beta chromodomain binding to methylated histone tails; P83916; AlphaScreen HP1-beta / biotin-H3K9me3 peptide binding; Potency, µM (top dose mostly 114 µM), inactives show top-dose activity change, negative = inhibition, usual class: inhibitors; actives 0.56% (n = 390,000); also: nearly all actives have a fitted effect of over 70% in size
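AlphaScreen: HP1-beta (50 nM) preformed 30 min with biotin-H3(1-18)K9me3 peptide (50 nM) in PBS pH 7.4, 0.01% Tween-20. Compound added for 30 min at RT, then streptavidin donor/nickel chelate acceptor beads (10 ug/mL) for 30 min.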
TbPYK inh: Trypanosoma brucei pyruvate kinase inhibition, cherry-pick confirmation; shares compounds with PLK1 PBD inh; recombinant TbPYK, Kinase-Glo ATP luminescence; Potency, µM (highest dose often 76.9 µM), inactives show top-dose activity change, negative = inhibition, most hits filed as inhibitors; actives 67% (n = 890); AID 720569; also: % is scaled to controls: 0 for no effect and ±100 for the full control effect; nearly all actives have a fitted effect of over 70% in size
TbPYK orthogonal: orthogonal confirmation of Trypanosoma brucei pyruvate kinase inhibitors | Potency, µM (highest dose often 76.9 µM), inactives show at the highest dose activity change, negative = inhibition, most hits filed as inhibitors | AID 720584 | actives 62% (n = 890) | shares compounds with PLK1 PBD inh | recombinant TbPYK, ADP-Glo luminescence, 60 min; also: % is scaled to controls: 0 for no effect and ±100 for the full control effect; nearly all actives have a fitted effect of over 75% in size
* marks the source's active call; other numbers are inactive results; ? = inconclusive; . = no result shown; ! = not confirmed by another sample; [ ] = remark or other dose. Shown are actives, neighbours in structure and some others; about 9% of the full set was active somewhere. Calls follow the shape of the dose curve; as a rule, active = well fitted curve in the direction sought with a large enough effect; inconclusive = small, poorly fitted or top-dose-only effect, or another doubt; inactive = no such curve, though single readings can be large; an effect the other way counts as inactive or inconclusive. Potency is read from the fitted curve at half-maximal effect.

SMILES | BAZ2B block | G9a inh | 12-LOX inh | JMJD2A Tudor inh | PLK1 PBD inh | HP1b binding inh | TbPYK inh | TbPYK orthogonal
Cc1noc(C)c1CSCC(=O)NC1=NCCS1 | 9% | 8% | -1% | -4% | -5% | 42% | . | .
C#CCOCCOCCOCCNc1nc(N2CCN(C(=O)Cn3cc(CC(C)O)nn3)CC2)nc(N2CCN(C(=O)Cn3cc(CC(C)O)nn3)CC2)n1 (stereo not drawn) | -5% | ? | ? | -2% | 2% | 30% | . | .
O=C1C=CC(=O)N1CCNc1ncc(C(F)(F)F)cc1Cl | -30% | 2.5µM* | ? | ? | 2.7µM* | -1% | 1.3µM* | 4µM*
O=C(COc1ccccc1)NCC(=O)N/N=C/c1ccc(O)cc1O | -12% | 45%[59 µM] | 0% | -32% | -2% | 9% | . | .
O=c1cc(C(F)(F)F)[nH]c(=S)n1-c1ccccc1 | -26% | 8.9µM* | ? | 79µM* | ? | ? | 14µM* | 11µM*
CCc1ccccc1N1CSC2=C(C#N)C(c3cc(OC)c(OC)cc3OC)CC(=O)N2C1 (stereo not drawn) | 50µM* | ? | ? | 8.9µM* | 15µM* | -75% | 0.71µM* | 1.1µM*
COc1cccc(Nc2ccc(N3CCCCC3)cc2)c1OC | 14µM* | -23%[0.501 µM] | ? | 32µM* | . | 32µM* | ? | ?
CC(=O)c1ccccc1NC(C(=O)NC1CCCCC1)c1ccccc1F (stereo not drawn) | . | . | 4% | . | . | . | . | .
CCCN1C(=O)/C(=C\C=C2/C=CN(CC)c3ccccc32)SC1=S | ? | 7.9µM* | ? | ? | -10% | ? | 16µM* | 8%
O=C1C=CC(=O)N1c1ccc(-c2nc3ccccc3o2)cc1 | . | . | . | . | 8.4µM* | . | -95% | 11µM*
COc1cccc(C2CC(=O)N3CN(c4cccc(Cl)c4C)CSC3=C2C#N)c1OC (stereo not drawn) | 25µM* | 1.8µM* | 7.9µM* | 16µM* | 27µM* | ? | 18µM* | 6.3µM*
Oc1[nH]c(=S)sc1C=C1N=c2ccccc2=N1 | -33% | ? | 0% | -28% | -4% | -3% | 22µM* | ?
COc1cc(N=c2ssnc2Cl)c(OC)cc1Cl | 28µM* | 1.1µM* | 2.5µM*! | 25µM* | 1.7µM* | 11µM* | 4.5µM* | 6.3µM*
Cc1cc(=O)c2c(o1)C(=O)c1occc1C2=O | . | . | ? | 45µM* | ? | -23% | 2.5µM* | ?
Cc1csc(C(=O)O)c1NC(=O)c1c(Cl)cccc1Cl | -1% | 15% | ? | -5% | -2% | 37% | . | .
CCN(CC)C(=O)CCc1c(C)nn(-c2ccccc2)c1Oc1cccc(F)c1 | . | . | 17% | . | . | . | . | .
CC1=C/C(=C(\c2cc(C)c(O)c(Br)c2)c2ccccc2S(=O)(=O)O)C=C(Br)C1=O | 20µM* | 14µM* | ? | ? | -14% | 28µM* | 13µM* | 13%
CC1(C)CC2CC(C)(CN2C(=O)COC(=O)c2ccc(NC(=O)CC#N)cc2)C1 (stereo not drawn) | . | . | 180% | -23% | -6% | 22% | . | .
CCOC(=O)C12CNC(=O)C(C(=O)OCC)(CNC1=O)C2 | -23% | ? | 449% | 5% | 1% | 47% | . | .
O=C(COc1cccc(C(F)(F)F)c1)Nc1ccc2[nH]ncc2c1 | -17% | -1% | 7% | -14% | 2% | 72% | . | .
Cc1ccc([N+](=O)[O-])cc1S(=O)(=O)Nc1cccc(S(=O)(=O)Nc2ccccc2C(=O)O)c1 | . | . | ? | -20% | -12% | 0% | . | .
CCC(=O)NCc1c(Cl)cccc1-n1cccc1 | -4% | 36%[12.7 µM] | 3% | -21% | -1% | 12% | . | .
O=C(Nc1nnc(Cc2ccc(Cl)cc2)s1)C1CCN(C(=O)c2ccco2)CC1 | . | . | . | -29% | . | -3% | . | .
CC(=O)C1=C(C)NC(SCC(N)=O)=C(C#N)C1C (stereo not drawn) | -8% | ? | 473% | 13µM* | 21µM* | ? | ? | ?
CS(=O)(=O)N(CC(=O)N1CCc2ccccc2C1)Cc1ccc(F)cc1 | 1% | 7%[59 µM] | ? | 1% | -1% | 45% | . | .
SMILES | BAZ2B block | G9a inh | 12-LOX inh | JMJD2A Tudor inh | PLK1 PBD inh | HP1b binding inh | TbPYK inh | TbPYK orthogonal
COc1ccc(S(=O)(=O)Nc2ccc(N(C)C(C)=O)cc2)cc1 | 11% | 21%[59 µM] | -4% | -19% | -1% | 16% | . | .
COc1ccc(C(=O)NCc2nnc(SC)n2-c2ccccc2C)c(OC)c1OC | . | . | 13% | . | . | . | . | .
Cc1ccc2nc(N(CCCN(C)C)C(=O)c3ccc4ncsc4c3)sc2c1 | ? | 14µM* | ? | 40µM* | 21µM* | 7% | 25µM* | 35µM*
Cc1cnc(C(=O)NCC(=O)N2CCCCCNC(=O)CC2c2ccccc2)cn1 (stereo not drawn) | . | . | 23% | . | . | . | . | .
COc1ccccc1N1CSC2=C(C#N)C(c3ccc(SC)cc3)CC(=O)N2C1 (stereo not drawn) | 50µM* | 2.2µM* | 11µM* | 18µM* | 19µM* | 22µM* | 2.5µM* | 2.2µM*
CCOc1ccc(/C=C(\C#N)C(=O)c2c(C)[nH]c3ccccc23)cc1OC | ? | ? | -22% | ? | -8% | -21% | . | .
CNC(=O)C1=C(C)Nc2nc3ccccc3n2C1c1ccc(F)cc1 (stereo not drawn) | -27% | ? | -12% | -16% | -7% | -19% | . | .

Screening results: PubChem BioAssay, National Center for Advancing Translational Sciences (NCATS)
